Some test systems named below: BT-549 breast; SW-620 colon; MCF7 breast; HCT-116 colon; HCC-2998 colon; KM12 colon.
Holding throughout (assay): NCI-60 one-dose screen, 48 h (100 = growth as untreated, 0 = no growth, -100 = all killed)
A further experiment deals with T-47D breast. The settings on record: 10 µM.
Another experiment deals with MDA-MB-435 melanoma. The following applies: 10 µM.

SMILES strings stand for the structures. “And” between values parts separate entries of the source, which are not always exact repeats. Identical values can stand only once. The panel holds about 83,000 compounds, 20% with a hit somewhere; the sample as a whole holds those more often.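 In brief: 96-well plates, 48 h treatment, single concentration, percent growth endpoint.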 The source made the active and inactive calls. Rule for the calls: active = growth percent below 10; inactive = the rest.

For `C=C1N(C)c2ccc(Cl)cc2C1(C)C`, the growth was 66.9% (inactive) with BT-549 breast (10 µM); 57.4% (inactive) in the experiment with SW-620 colon (10 µM); 89% (inactive) with MCF7 breast (10 µM); 17.2% (inactive) with HCT-116 colon (10 µM); 68.7% (inactive) with HCC-2998 colon (10 µM); 40.2% (inactive) in the experiment with KM12 colon (10 µM).

For the compound `CC(=O)O[C@H]1C(=O)[C@@]2(C)[C@H]([C@H](OC(=O)c3ccccc3)[C@]3(O)C[C@H](OC(=O)[C@H](O)[C@@H](NC(=O)c4ccccc4)c4ccccc4)C(C)=C1C3(C)C)[C@]1(OC(C)=O)CO[C@@H]1C[C@@H]2O`, the growth in the experiment with BT-549 breast (0.01 µM) was -1.3% (active); in the experiment with BT-549 breast (10 µM), 6.6% (active); in the experiment on SW-620 colon (0.01 µM), 24.4% (inactive); in the experiment with SW-620 colon (2.5 µM) it was 38.5% (inactive); in the experiment on SW-620 colon (5 µM), 50.3% (inactive); in the experiment with SW-620 colon (10 µM), 53.7% (inactive) and 53.5% (inactive). Besides, the growth was 8.89% (active) with MCF7 breast (0.01 µM); 14.3% (inactive) with MCF7 breast (2.5 µM); 15.4% (inactive) in the experiment with MCF7 breast (5 µM); 15.4% (inactive) and 15.3% (inactive) with MCF7 breast (10 µM); 6.56% (active) with HCT-116 colon (0.01 µM); 2.87% (active) with HCT-116 colon (2.5 µM). Besides, the growth is 6.48% (active) in the experiment with HCT-116 colon (5 µM); 11.9% (inactive) and 8.9% (active) in the experiment on HCT-116 colon (10 µM); -65.6% (active) in the experiment on HCC-2998 colon (0.01 µM); -10.3% (active) with HCC-2998 colon (2.5 µM); 0.255% (active) with HCC-2998 colon (5 µM); -3.97% (active) and -21.4% (active) in the experiment with HCC-2998 colon (10 µM). The growth was 10.6% (inactive) in the experiment on KM12 colon (0.01 µM); 1.85% (active) in the experiment with KM12 colon (2.5 µM); 4.45% (active) in the experiment with KM12 colon (5 µM); 2.94% (active) and 10.9% (inactive) in the experiment on KM12 colon (10 µM).

Regarding `S=C1SCN(CCc2ccccc2)CN1CCc1ccccc1`, the growth in the experiment on BT-549 breast (10 µM) is 129% (inactive); with SW-620 colon (10 µM) it was 89.4% (inactive); in the experiment on MCF7 breast (10 µM) it was 40.7% (inactive); in the experiment on HCT-116 colon (10 µM), 102% (inactive); with HCC-2998 colon (10 µM), 101% (inactive); in the experiment on KM12 colon (10 µM), 96.8% (inactive).

With `Cn1ncc2cc3c(Nc4ccc(Cl)cc4)cccc3nc21`, the growth is 97.4% (inactive) in the experiment with BT-549 breast (10 µM); 97.5% (inactive) with SW-620 colon (10 µM); 86.8% (inactive) with MCF7 breast (10 µM); 85.6% (inactive) with HCT-116 colon (10 µM); 110% (inactive) in the experiment with HCC-2998 colon (10 µM); 90.8% (inactive) in the experiment on KM12 colon (10 µM).

Take `CC1CCC2(C(=O)O)CCC3(C)C(=CCC4C5(C)CC(O)C(O)C(C)(CO)C5C(O)CC43C)C2C1C` (stereo not given): the growth is 97% (inactive) in the experiment with T-47D breast; 114% (inactive) in the experiment with BT-549 breast (10 µM); 107% (inactive) with SW-620 colon (10 µM); 96.9% (inactive) in the experiment on MCF7 breast (10 µM); 103% (inactive) in the experiment with HCT-116 colon (10 µM); 104% (inactive) in the experiment on KM12 colon (10 µM).

With `Cc1cc(Cl)ccc1NC(=O)/C(Cl)=C1/Sc2ccccc2NC1=O`, the growth in the experiment with BT-549 breast (10 µM) was 115% (inactive); in the experiment with MDA-MB-435 melanoma, 99.7% (inactive); in the experiment on SW-620 colon (10 µM), 113% (inactive); in the experiment on MCF7 breast (10 µM) it was 70.8% (inactive); in the experiment on HCT-116 colon (10 µM) it was 76.7% (inactive); in the experiment with HCC-2998 colon (10 µM), 119% (inactive). Besides, the growth in the experiment on KM12 colon (10 µM) is 96.4% (inactive).

`N#CC(=C1C=CC(=NO)C=C1)c1ccccc1`: the growth in the experiment on BT-549 breast (10 µM) was -7.31% (active); in the experiment with MDA-MB-435 melanoma, -20.7% (active); in the experiment with SW-620 colon (10 µM) it was 1.65% (active); in the experiment on MCF7 breast (10 µM) it was 8.32% (active); in the experiment with HCT-116 colon (10 µM) it was -47.8% (active); with HCC-2998 colon (10 µM), 90.6% (inactive). Further, the growth in the experiment with KM12 colon (10 µM) was -57% (active).

For the compound `O=C1c2ccccc2CCC1(Br)Br`, the growth in the experiment on BT-549 breast (10 µM) was -31.9% (active); in the experiment with SW-620 colon (10 µM) it was -45.5% (active); with MCF7 breast (10 µM) it was 21.6% (inactive); with HCT-116 colon (10 µM), -90% (active); in the experiment on HCC-2998 colon (10 µM), 77.2% (inactive); in the experiment with KM12 colon (10 µM), 87.2% (inactive).

Take `Nc1nc(N)c2cc(Sc3ccc4ccccc4c3)ccc2n1`: the growth in the experiment with BT-549 breast (10 µM) was 67.4% (inactive); with MDA-MB-435 melanoma, 33.8% (inactive); in the experiment with SW-620 colon (10 µM) it was 18.9% (inactive); in the experiment with MCF7 breast (10 µM), 25.2% (inactive); in the experiment on HCT-116 colon (10 µM), 15.4% (inactive); in the experiment with HCC-2998 colon (10 µM) it was -39.4% (active). Moreover, in the experiment with KM12 colon (10 µM), the growth is 23.8% (inactive).

In the case of `O=C1C=CC(=O)N1c1ccc(N2C(=O)C=CC2=O)cc1`, the growth in the experiment on BT-549 breast (10 µM) is 89.6% (inactive); in the experiment on MDA-MB-435 melanoma, 107% (inactive); in the experiment on SW-620 colon (10 µM), 112% (inactive); in the experiment with MCF7 breast (10 µM), 97% (inactive); in the experiment on HCT-116 colon (10 µM) it was 98.3% (inactive); with HCC-2998 colon (10 µM) it was 115% (inactive). Also, the growth in the experiment on KM12 colon (10 µM) was 113% (inactive).

`CC[C@@]1(OC(=O)CN(C)C)C(=O)OCc2c1cc1n(c2=O)Cc2cc3c(N)cccc3nc2-1`: the growth in the experiment with BT-549 breast (10 µM) is -11.8% (active); with SW-620 colon (10 µM), 3.83% (active); with MCF7 breast (10 µM) it was -1.34% (active); in the experiment on HCT-116 colon (10 µM), 0.716% (active); in the experiment on HCC-2998 colon (10 µM) it was -14.7% (active); in the experiment with KM12 colon (10 µM) it was 0.253% (active).

On to `COc1ccc2c(c1)[nH]c1c(/C=C/c3ccccc3)nccc12`, for which the growth with BT-549 breast (10 µM) was 61.8% (inactive); in the experiment with SW-620 colon (10 µM), 72.1% (inactive); with MCF7 breast (10 µM) it was 65.7% (inactive); in the experiment with HCT-116 colon (10 µM) it was 29.9% (inactive); in the experiment with HCC-2998 colon (10 µM), 34.4% (inactive); with KM12 colon (10 µM) it was 71.1% (inactive).

With `O=[N+]([O-])c1cc(S(=O)(=O)Nc2ccccc2)ccc1Cl`, the growth in the experiment with T-47D breast was 69.6% (inactive); in the experiment on BT-549 breast (10 µM), 92.5% (inactive); in the experiment with SW-620 colon (10 µM), 105% (inactive); in the experiment with MCF7 breast (10 µM) it was 84% (inactive); with HCT-116 colon (10 µM) it was 92.1% (inactive); with HCC-2998 colon (10 µM) it was 90% (inactive). The growth in the experiment with KM12 colon (10 µM) is 98.5% (inactive).

`N#C/C(=C/N1C(=O)/C(=C/c2ccc([N+](=O)[O-])cc2)SC1=S)c1nc2ccccc2s1`: the growth in the experiment on BT-549 breast (10 µM) is 84% (inactive); in the experiment with SW-620 colon (10 µM) it was 87.8% (inactive); with MCF7 breast (10 µM), 60.7% (inactive); in the experiment on HCT-116 colon (10 µM), 85.9% (inactive); in the experiment on HCC-2998 colon (10 µM), 92.6% (inactive); in the experiment with KM12 colon (10 µM), 89.7% (inactive).

In the case of `O=C(O)c1ccccc1.[Ag]`, the growth was 99.4% (inactive) in the experiment on BT-549 breast (10 µM); 88.5% (inactive) in the experiment on MDA-MB-435 melanoma; 96.4% (inactive) in the experiment on MCF7 breast (10 µM); 96.8% (inactive) in the experiment on HCT-116 colon (10 µM); 109% (inactive) with HCC-2998 colon (10 µM); 89.3% (inactive) in the experiment on KM12 colon (10 µM).

Take `Cc1c(-c2ccccc2)[nH]c2ccccc12`: the growth was 92.4% (inactive) with T-47D breast; 99.3% (inactive) in the experiment on SW-620 colon (10 µM); 79.7% (inactive) in the experiment on MCF7 breast (10 µM); 113% (inactive) in the experiment with HCT-116 colon (10 µM); 102% (inactive) with HCC-2998 colon (10 µM); 103% (inactive) in the experiment with KM12 colon (10 µM).

Take `Cc1cc(O)c2c(c1O)C(=O)C13C(=C2O)C(=O)C2C(O)C1C1C(O)C3C(=O)C3=C(O)c4c(O)cc(C)c(O)c4C(=O)C321` (stereo not given): the growth is -53.3% (active) with BT-549 breast (10 µM); 8.3% (active) in the experiment on SW-620 colon (10 µM); 4.59% (active) with MCF7 breast (10 µM); 2.8% (active) with HCT-116 colon (10 µM); -43.6% (active) in the experiment with HCC-2998 colon (10 µM); -53.3% (active) with KM12 colon (10 µM).

In the case of `ClCCn1c(CCl)nc2ccc(Cl)cc21`, the growth in the experiment with BT-549 breast (10 µM) is -66.2% (active); in the experiment on SW-620 colon (10 µM), -54.6% (active); in the experiment with MCF7 breast (10 µM), -6.55% (active); with HCT-116 colon (10 µM), -28.9% (active); in the experiment on HCC-2998 colon (10 µM) it was -2.45% (active); in the experiment on KM12 colon (10 µM), -43% (active).

As to `COc1cc(N)ccc1Nc1c2ccccc2nc2ccccc12`, the growth is 90% (inactive) with BT-549 breast (10 µM); 4.74% (active) in the experiment on SW-620 colon (10 µM); 12.5% (inactive) with MCF7 breast (10 µM); -88.5% (active) with HCT-116 colon (10 µM); 94.8% (inactive) in the experiment on HCC-2998 colon (10 µM); 36.2% (inactive) in the experiment with KM12 colon (10 µM).

The values are drawn from PubChem BioAssay (NCI).
